Records with an inconclusive call do not appear. Activity calls are given as the source filed them. Calls follow the shape of the dose curve; as a rule, active = well fitted inhibition curve with a large enough effect; inconclusive = small, poorly fitted or top-dose-only effect; inactive = flat fitted curve, though single readings scatter.
What follows are compounds tested on CP203 (assay: qHTS profiling for inhibitors of Plasmodium falciparum proliferation (AID 504749; also: nearly all actives have a fitted effect of over 60% in size;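 as to activity, negative = inhibition: 0% = DMSO vehicle and full inhibition = artemisinin control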)). Settings: P. falciparum in erythrocytes, SYBR Green DNA, 72 h; series mostly up to 28.7 µM; activity, negative = inhibition: at the top concentration.
From the text: NIH National Institute of Allergy and Infectious Diseases [NIAID] NIH Chemical Genomics Center [NCGC] MLPCN Grant: None Assay Provider: Xinzhuan Su, NIAID NCGC Assay Overview: Plasmodium falciparum is a virulent malarial parasite that kills 1-2 million people worldwide each year. Transmitted by mosquitoes, the sporozoite form of the parasite enters the blood stream to infect hepatocytes, where they become merozoites that infect red blood cells (erythrocytes). Within erythrocytes, merozoites begin a […] cycle of growth and division, after which the parasite is released to infect new red blood cells. Gametocytes, which form within erythrocytes as well, circulate in the bloodstream and are ingested by the mosquito, thereby completing the life cycle. To profile malarial isolates for differential chemical responses and to identify inhibitors of malarial growth, an assay that measures P. falciparum growth and replication within erythrocytes was employed. This assay uses a DNA binding fluorescent dye (SYBR Green) to detect parasite DNA following cell lysis. Because mature erythrocytes lack DNA, only Plasmodium-derived DNA is detected.
NCGC Assay Protocol Summary: The SYBR Green viability assay was adapted from a method described previously (Plouffe et al., 2008). For screening 3 ul culture medium was dispensed into 1536 well black clear bottom plates (Aurora Biotechnologies) using a Multidrop Combi (Thermo Fisher Scientific Inc.), 23 nL compounds in DMSO were added by a pin tool (Kalypsys), and 5 ul of erythrocytes infected with P. falciparum (0.3% parasitemia, 2.5% hematocrit final concentration) were added. The plates were incubated at 37 C in a humidified incubator in 5% CO2 for 72 h, and 2 ul lysis buffer (20 mM Tris HCl, 10 mM EDTA, 0.16% saponin, 1.6% triton X, 10X SYBR Green I supplied as 10,000X […] by Invitrogen) was added to each well. The plates were mixed for 25 sec with gentle shaking and incubated overnight at room temperature in the dark. The following morning, fluorescence intensity at 485(14) nm excitation and 535(25) nm emission wavelengths was measured on an EnVision (Perkin Elmer) plate reader. Plate reads were normalized relative to the control inhibitor (0.29 uM artemisinin) and vehicle (DMSO) wells present on each plate and then corrected by an algorithm using vehicle-only control plates at the beginning and end of the compound plate stack.
Potency is read from the fitted curve at half-maximal effect.

| Compound | activity, negative = inhibition | Potency |
| --- | --- | --- |
| C#CCN(C)Cc1ccccc1 | -2.86% [at 12.8 µM] (inactive) |  |
| O=C(O)[C@@H]1CSCN1 | 1.91% (inactive) |  |
| CCCn1cnc2c1c(=O)n(CCCCC(C)=O)c(=O)n2C | 8.86% (inactive) |  |
| COc1ccc(Cl)cc1C(=O)NCCc1ccc(S(=O)(=O)NC(=O)NC2CCCCC2)cc1 | -2.4% (inactive) |  |
| Cc1ccc2nc(N)[nH]c(=O)c2c1Sc1ccncc1 | -6.56% (inactive) |  |
| CCN(CC)CCNC(C(=O)OCCC(C)C)c1ccccc1 (stereo not given) |  | 9.53 µM (active) |
| CCCOC(=O)c1ccccc1 | 0.0432% (inactive) |  |
| Cc1ccc(C(C)C)cc2c(C)ccc1-2 | -6.84% (inactive) |  |
| O=C(CCCN1CCN(c2ccccn2)CC1)c1ccc(F)cc1 | -1.36% (inactive) |  |
| CCN(CC)CCNC(=O)c1cc(Cl)c(N)cc1OC | 2.23% (inactive) |  |
| Nc1ccc(S(=O)(=O)Nc2ccccc2)cc1 | 1.29% (inactive) |  |
| CCN(CC)CCSC(=O)C(c1ccccc1)c1ccccc1 |  | inactive |
| COc1cc(C)c(Cc2cnc(N)nc2N)cc1OC | -13.2% (inactive) |  |
| O=C(O)COc1nn(Cc2ccccc2)c2ccccc12 | -6.47% (inactive) |  |
| Nc1ccc(S(=O)(=O)NC(=O)c2ccccc2)cc1 | 9.83% [at 12.8 µM] (inactive) |  |
| COc1cc2[nH]c(=O)[nH]c(=O)c2cc1OC | 5.32% [at 12.8 µM] (inactive) |  |
| CCn1cc(C(=O)O)c(=O)c2cnc(N3CCNCC3)nc21 | 2.22% [at 12.8 µM] (inactive) |  |
| CC(C(O)c1ccc(O)cc1)N1CCC(Cc2ccccc2)CC1 (stereo not given) |  | 12 µM (active) |
| CC(C)(C)C(=O)NCCCC(=O)O | 0.482% (inactive) |  |
| [O-][n+]1cccc(CO)c1 | 0.612% (inactive) |  |

| Compound | activity, negative = inhibition | Potency |
| --- | --- | --- |
| NS(=O)(=O)c1cc2c(cc1Cl)NC(CSCc1ccccc1)=NS2(=O)=O | -0.442% [at 12.8 µM] (inactive) |  |
| COc1ccc2[nH]c(S(=O)Cc3ncc(C)c(OC)c3C)nc2n1 (stereo not given) | -18.5% (inactive) |  |
| O=S(=O)(O)NC1CCCCC1 | -1.92% (inactive) |  |
| COc1cc(C(=O)N2CCOCC2)cc(OC)c1OC |  | inactive |
| Cc1cccc(Nc2cc(Cl)nc(SCC(=O)O)n2)c1C | -0.326% (inactive) |  |
| O=c1[nH]c(=O)c2[nH]c(=O)[nH]c2[nH]1 | 0.518% (inactive) |  |
| NC(CSCC(=O)O)C(=O)O (stereo not given) | -0.684% (inactive) |  |
| Nc1ncnc2c1ncn2[C@@H]1O[C@H](CO)[C@@H](O)[C@H]1O | 8.12% (inactive) |  |
| CCCCN(CCCC)CC(O)c1cc(Cl)cc2c1-c1ccc(Cl)cc1/C2=C/c1ccc(Cl)cc1 (stereo not given) |  | 0.019 µM (active) |
| Cc1ncc(COP(=O)(O)O)c(C=O)c1O | 0.0552% (inactive) |  |
| C[C@]12C[C@H](O)[C@H]3[C@@H](CCC4=CC(=O)CC[C@@]43C)[C@@H]1CC[C@@H]2C(=O)CO | -2.28% (inactive) |  |
| CCCCOC(=O)c1ccc(O)cc1 | -18% (inactive) |  |
| CC(C)(C)C(=O)C(Oc1ccc(Cl)cc1)n1ccnc1 (stereo not given) |  | 13.5 µM (active) |
| NCCNCCNCCN | -3.59% (inactive) |  |
| CCCCCCCCCCCCCCCCCCOCC(O)CO (stereo not given) | 10.3% (inactive) |  |
| O=c1cc(CO)occ1O | 0.16% (inactive) |  |
| CCCCCCCCCCCCCCCC(=O)NCCO | 9.54% (inactive) |  |
| CC1=C(CC(=O)O)c2cc(F)ccc2/C1=C\c1ccc(S(C)=O)cc1 (stereo not given) | 1.26% (inactive) |  |
| CC12CCC(CC1)C(C)(C)O2 | -5.36% (inactive) |  |
| CC(=O)CCC(=O)O | 11.3% (inactive) |  |
